A word on the AC50: it is the midpoint of the concentration-response curve, whichever way the signal moves.

The structures appear in SMILES notation. “And” between values parts separate entries of the source, which are not always exact repeats. Identical values can stand only once. Out of some 16,000 compounds screened, about 5,800 (36%) were called active. About 23% were inconclusive and are not listed. Some of the results follow. Values without a mark were called inactive. Calls come from the whole dose curve; as a rule, active = well fitted curve in the direction sought with a large enough effect; inconclusive = small, poorly fitted or top-dose-only effect, or effect the other way; inactive = no such curve, though single readings can be large or run the other way.
% is set by controls: 0 for no effect and ±100 for the full control effect.

This test deals with Cytochrome P450 2C19 (Homo sapiens) (UniProt P33261). Briefly: Cytochrome panel assay with activity outcomes. Particulars: recombinant CYP, pro-luciferin dealkylation, luminescence, p450-cyp2c19; series mostly up to 57.1 µM; activity, negative = inhibition: at the top concentration.
Cytochrome P450 2C19 (Homo sapiens), sequence (P33261 whole entry, looked up): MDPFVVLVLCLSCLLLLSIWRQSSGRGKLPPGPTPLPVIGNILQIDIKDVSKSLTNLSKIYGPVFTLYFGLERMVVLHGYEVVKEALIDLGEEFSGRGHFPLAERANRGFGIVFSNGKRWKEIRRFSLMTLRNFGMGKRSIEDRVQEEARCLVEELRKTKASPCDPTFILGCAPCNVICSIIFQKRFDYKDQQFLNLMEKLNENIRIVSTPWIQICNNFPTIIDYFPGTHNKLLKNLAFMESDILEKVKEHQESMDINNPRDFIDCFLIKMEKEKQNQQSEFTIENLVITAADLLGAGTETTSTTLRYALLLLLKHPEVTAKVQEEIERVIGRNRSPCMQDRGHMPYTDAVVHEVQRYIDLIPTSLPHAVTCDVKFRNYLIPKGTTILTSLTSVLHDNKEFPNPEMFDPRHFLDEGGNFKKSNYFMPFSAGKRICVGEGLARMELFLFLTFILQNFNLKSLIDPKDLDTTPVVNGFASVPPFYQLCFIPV
As for `CCC[C@H](Sc1nc(N)nc2nc[nH]c12)C(=O)O`, the “activity, negative = inhibition” value is 25% [at 11.4 µM]. Consider `Cn1cnc2c(NCc3ccccc3)nc(NCCO)nc21`, for which the “activity, negative = inhibition” value is 0.577%. As to `O=C(Cc1cccs1)N/N=C/C(Br)=C/c1ccccc1`, the AC50 is 7.08 µM (active). In the case of `Cc1ccc(S(=O)(=O)N(Cc2ccccc2)c2ccccc2C(=O)NCc2ccco2)cc1`, the AC50 was 3.55 µM (active). Still for that read-out and setting: in the case of `Cc1ccccc1Oc1ncnc2sccc12` it was 3.55 µM (active). With `O=[N+]([O-])c1ccc(CSCc2ccc(Cl)cc2)cc1`, the AC50 is 0.398 µM (active).

With `CS(=O)(=O)Nc1cccc(-c2cncnc2-n2ccnc2)c1`, the “activity, negative = inhibition” value was -13.4%.

For the compound `O=C(N/N=C/c1cccc(OCc2ccccc2)c1)c1cccs1`, the AC50 is 5.01 µM (active). On to `COc1ccc(-c2nc3cnc(Nc4ccccc4)nc3n(CCC#N)c2=O)cc1`, for which the “activity, negative = inhibition” value was -8.02%. Take `CC1(C)CC(=O)C(C(c2cccc(O)c2O)C2C(=O)CC(C)(C)CC2=O)C(=O)C1`: the activity, negative = inhibition is 26% [at 11.4 µM].

On to `COc1ccc(-n2c(-c3ccccc3)nc(=S)c3c2CCCC3)cc1`, for which the AC50 entry is “inactive”. On to `Cc1ccc(OCCCOc2cccc3cccnc23)cc1C`, for which the AC50 was 1.12 µM (active).

As to `C[C@@H]1C[C@@H]2[C@H]3CCC4=CC(=O)C=C[C@]4(C)[C@]3(Cl)[C@@H](O)C[C@@]2(C)[C@@]1(O)C(=O)CO`, the “activity, negative = inhibition” value was 15.2%. Regarding `COc1cc(C(=O)NC(=S)Nc2ccc(Cl)c(C(=O)O)c2)cc(OC)c1OC`, the “activity, negative = inhibition” value is -6.67%. Regarding `C[C@@]12C(=O)OC(=O)[C@]1(C)[C@H]1CC[C@@H]2O1`, the activity, negative = inhibition was 20.3% [at 25.6 µM]. On to `C[C@@H]1O[C@H](O[C@@H]2[C@H](C)O[C@H](O[C@@H]3[C@H](C)O[C@H](O[C@H]4CC[C@]5(C)[C@@H](CC[C@@H]6[C@H]5C[C@@H](O)[C@]5(C)[C@@H](C7=CC(=O)OC7)CC[C@]65O)C4)C[C@@H]3O)C[C@@H]2O)C[C@H](O)[C@@H]1O`, for which the activity, negative = inhibition was 57.7% [at 25.6 µM]. Same read-out and setting: in the case of `CCN1C(=O)[C@H]2[C@H]3[C@H](O)[C@H](O)C/C(=N/O[C@@H](C)c4cn([C@H](CO)Cc5ccccc5)nn4)[C@@H]3CC[C@@H]2C1=O` it was 4.85% [at 11.4 µM] and 16% [at 11.4 µM]. Regarding `COc1ccc(-c2cc(C(F)(F)F)nc(N3CCOCC3)n2)cc1OC`, the AC50 was 2.24 µM (active). For the compound `C/C(CCN1CCCc2nc(C)c(C)cc21)=N\OC[C@@H](O)COCc1ccco1`, the “activity, negative = inhibition” value is 7.43% [at 11.4 µM]. On the same count and under the same terms, in the case of `CC(C)Oc1ccc2c(=O)c3cc(C(=O)O)ccc3oc2c1` it was -30.5%. On the same count and under the same terms, in the case of `Cc1nc2cnc(N(C)C)nc2n(-c2ccccc2)c1=O` it was 5.33%.

As for `CC(C)n1nnnc1SCC(=O)c1ccc2c(c1)OCCO2`, the AC50 was 10 µM (active). For `CN(C)c1ncc2nc(-c3ccccc3)c(=O)n(CCc3ccccc3)c2n1`, the “activity, negative = inhibition” value is -43.1%.

`CC(=O)c1sc(N)c(C(=O)OC(C)C)c1C`: the AC50 is 1.58 µM (active). Take `Clc1ccccc1-c1nc(Nc2ccncc2)c2ccccc2n1`: the AC50 was 5.01 µM (active).

Regarding `COc1ccccc1CN1CC[C@@]2(CCCN(S(C)(=O)=O)C2)C1`, the “activity, negative = inhibition” value is -26.4%. Regarding `Cc1nnc(C)n1/N=C/c1ccc(-c2ccccc2)cc1`, the “activity, negative = inhibition” value was -11.6%. On the same count and under the same terms, then `C(=Nc1cnc2ccccc2c1)c1ccc2ccccc2n1`, with 34% [at 11.4 µM]; and `COc1ncc2ncc(=O)n(C3CC3)c2n1`, with -16.9%. Same read-out and setting: then `CCCCC/C=C\C[C@H](O)/C=C\c1cccc(C[C@H](O)CCCCO)n1`, with -29.6%.

Take `COC(=O)C1=C(C)NC(C)=C([N+](=O)[O-])[C@H]1c1ccccc1C(F)(F)F`: the AC50 was 0.158 µM (active). Same read-out and setting: in the case of `CC1CCN(C(=O)CSc2nc3cccnc3n2C)CC1` it was 8.91 µM (active). With `CC(=O)[C@@]1(O)CC[C@H]2[C@H]3C[C@@H](C)C4=CC(=O)C=C[C@]4(C)[C@@]3(F)[C@@H](O)C[C@]21C`, the activity, negative = inhibition was -14.6% [at 25.6 µM]. Still for that read-out and setting: then `OCCN(CCO)c1ncnc2nc[nH]c12`, with -23.9% [at 11.4 µM]; and `CO[C@@H]1COC(=O)CC=C[C@@H](C)[C@@H]2C=C[C@H](O)[C@@H](COC(=O)C/C=C\[C@H]1C)O2`, with -32.3% [at 11.4 µM]; and `CCC[C@@H]1O[C@@H]2C[C@@H]3[C@H]4CCC5=CC(=O)C=C[C@@]5(C)[C@H]4[C@H](O)C[C@@]3(C)[C@@]2(C(=O)CO)O1`, with -18.8% [at 25.6 µM]. Take `CN(CCOc1ccc(C[C@H](Nc2ccccc2C(=O)c2ccccc2)C(=O)O)cc1)c1ccccn1`: the AC50 is 3.98 µM (active).

For `CCC(=O)Nc1cccc(C(=O)/C=C/c2ccccc2)c1`, the AC50 was 5.62 µM (active). As to `CC(NC(=O)OCc1ccccc1)C(=O)NCC1CCCO1` (stereo not given), the “activity, negative = inhibition” value was -22.3%.

As to `Cc1c(C)n(C)c2ccc(C(=O)Nc3cccc4ccccc34)cc12`, the AC50 was 3.55 µM (active). The same measure, in the same setting: then `O=C(c1cccc(F)c1)N1CCC2(CC1)CCN(c1ccncc1)CC2`, with “inactive”; and `CC(C)(C)c1cc2cccnc2n1Cc1ccccc1`, with 10 µM (active). Consider `O=C(c1cnccn1)N1CCC[C@@]2(CCN(c3ncccn3)C2)C1`, for which the “activity, negative = inhibition” value was 19.2%. Same read-out and setting: then `N#CC1=C(N)OC2=C(C(=O)CCC2)C12CCC1(CC2)OCCO1`, with -60.8%. Same read-out and setting: in the case of `COCCNC(=O)c1onc(CSc2cccc(Cl)c2)c1C(=O)O` it was 6.67%.

The values above are taken from PubChem BioAssay AID1851 (National Center for Advancing Translational Sciences (NCATS), 2009).
